# Biological target: PUM1 PUF domain R5-HRR (Homo sapiens, UniProt Q14671 828-1176, C1007H;Q1011R)
# Test: yeast three-hybrid, YBZ-1, SC-Leu-His + 0.5 mM 3-AT, 4 days
# Conditions: tags: N-Gal4 AD-HA kept; label: inside an RPR1-promoter hybrid RNA with tandem MS2 sites; ssRNA
# In short: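 Sequencing with Illumina followed PCR amplification of the repeat regions from transformants grown four days on SC-Leu (input) or SC-Leu-His + 0.5 mM 3-AT (selection). The transformants were strain YBZ-1 with a LexA–MS2 coat fusion and a HIS3 reporter, carrying Pumilio-1 PUF domain libraries and matching RNA elements. The interaction score is the log change in variant frequency from input to selection, computed in log2 with a pseudocount of 1 for absent variants.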
row,Sequence,binding signal
1,GGCUAGAACUAGUGGAUCCCCCGGCGCCCGGCGGCUCGAGCCCGGGUAAGUGUAAAUAGUCUGCAUGCCGCCGGGCGCCAUGCCUGCAGGUCGACUCUAGAAAACAUG,1.38 log2 enrichment (interaction score)
2,GGCUAGAACUAGUGGAUCCCCCGGCGCCCGGCGGCUCGAGCCCGGGUAAGUGUCAAUAGUCUGCAUGCCGCCGGGCGCCAUGCCUGCAGGUCGACUCUAGAAAACAUG,2.4 log2 enrichment (interaction score)
3,GGCUAGAACUAGUGGAUCCCCCGGCGCCCGGCGGCUCGAGCCCGGGUAAGUGUUAAUAGUCUGCAUGCCGCCGGGCGCCAUGCCUGCAGGUCGACUCUAGAAAACAUG,4.62 log2 enrichment (interaction score)
